Measurements: PubChem BioAssay AID602357 (National Center for Advancing Translational Sciences (NCATS), 2012)
Records with an inconclusive call do not appear. Calls of active or inactive are those of the source. Calls come from the whole dose curve; as a rule, active = well fitted inhibition curve with a large enough effect; inconclusive = small, poorly fitted or top-dose-only effect; inactive = no such curve, though single readings can be large or run the other way.

Target: Luciferin 4-monooxygenase (Photinus pyralis) (UniProt P08659)
Sequence (P08659 whole entry, looked up): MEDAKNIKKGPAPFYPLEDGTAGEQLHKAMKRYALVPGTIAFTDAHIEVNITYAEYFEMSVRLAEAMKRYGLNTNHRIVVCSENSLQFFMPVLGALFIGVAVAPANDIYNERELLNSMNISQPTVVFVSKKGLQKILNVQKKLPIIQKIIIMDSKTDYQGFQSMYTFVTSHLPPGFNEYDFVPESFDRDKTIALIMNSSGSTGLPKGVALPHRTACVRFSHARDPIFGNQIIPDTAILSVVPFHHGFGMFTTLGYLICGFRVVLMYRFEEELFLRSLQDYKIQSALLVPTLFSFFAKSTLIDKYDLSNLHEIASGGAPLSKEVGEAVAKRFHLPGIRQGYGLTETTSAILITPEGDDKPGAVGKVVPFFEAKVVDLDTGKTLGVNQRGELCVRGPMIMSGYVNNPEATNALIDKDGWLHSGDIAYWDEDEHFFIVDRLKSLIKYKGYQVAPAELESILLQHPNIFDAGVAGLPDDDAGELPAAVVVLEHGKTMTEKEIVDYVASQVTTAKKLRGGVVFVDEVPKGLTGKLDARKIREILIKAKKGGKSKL
Experiment: FLuc inhibitory activity for the follow-up compounds in a biochemical assay with Km concentrations of substrate
Summary of the method: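 Purified P. pyralis luciferase (10 nM final) in 50 mM Tris acetate pH 7.5, 10 mM Mg acetate, 0.01% Tween-20, 0.05% BSA, with 10 uM D-luciferin and 10 uM ATP. 12-point qHTS titration, ~60 uM to 0.3 nM; luminescence read by CCD imager.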

Row | Structure (SMILES) | Potency
1 | O=C(Cc1ccccc1)Nc1ccccc1C(=O)Nc1ccc(C(=O)O)cc1 | inactive
2 | O=C(Nc1ccc(-c2nc3ccccc3s2)cc1)C1=COCCO1 | 91.9 nM (active)
3 | NC(=O)Cc1ccc2sc(-c3ccccc3)nc2c1 | 5170 nM (active)
4 | Cc1ccc(C(=O)Nc2cccc(C(=O)O)c2)cc1 | 32.6 nM (active)
5 | O=C(O)c1cccc(NC(=O)c2ccc(Cl)c(S(=O)(=O)N3CCCCCC3)c2)c1 | 58 nM (active)
6 | COc1ccc2nc(NC(=O)CCc3ccc(OC)c(OC)c3)sc2c1 | inactive
7 | COc1ccc(C(=O)Nc2cccc(C(=O)O)c2)cc1S(=O)(=O)N1CCCC1 | 5170 nM (active)
8 | Nc1ccc(-c2nc3ccc(C(=O)O)cc3s2)cc1 | 7.3 nM (active)
9 | O=C(Nc1ccccc1C(=O)O)c1cccc(NC(=O)c2ccccc2Cl)c1 | 23100 nM (active)
10 | O=C(Nc1ccccc1C(=O)O)c1cccc(NC(=O)c2ccc(Br)o2)c1 | 23100 nM (active)
11 | Nc1ccc2nc(-c3ccccc3)sc2c1 | 163 nM (active)
12 | O=C(Nc1ccccc1-c1nc2ccccc2s1)c1cccnc1 | inactive
13 | Cc1ccc(NS(=O)(=O)c2ccc(Cl)c(C(=O)Nc3cccc(C(=O)O)c3)c2)cc1 | inactive
14 | CCOc1ccc(C(=O)Nc2ccccc2C(=O)O)cc1 | 1460 nM (active)
15 | COc1ccccc1C(=O)Nc1ccc(C(=O)O)cc1 | inactive
16 | COc1ccc2nc(NC(=O)c3cccs3)sc2c1 | 20600 nM (active)
17 | Cc1ccc(C(=O)Nc2cccc(C(=O)O)c2)cc1S(=O)(=O)N1CCOCC1 | 291 nM (active)
